What follows are compounds tested on LIMK1. Settings: concentration: 1 μM, replicates: in singlicate; n = 1.
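Further: KINOMEscan kinase panel screen.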

SMILES | %Inh [%]
COc1cccc(NC(=O)Nc2ccc(C)c(-c3ccc(C(=O)Nc4ccncc4)cc3)c2)c1 [GSK1398474] | 11
CS(=O)(=O)Cc1ccc(Nc2nccc(-c3c(-c4cccc(NC(=O)C5CCCCC5)c4)nn4ncccc34)n2)cc1 [GSK350559] | 22
COc1ccc(Nc2nccc(-c3ccc(NC(=O)c4cc5cc(F)ccc5[nH]4)cc3)n2)cc1 [GSK1229496] | 38
Cc1cccc2c(-c3ccncn3)c(-c3ccc(F)cc3)nn12 [GW515532] | 0
NS(=O)(=O)c1cccc(N/C=C2\C(=O)Nc3ccc(S(=O)(=O)Cc4c(Cl)cccc4Cl)cc32)c1 [GSK398099] | 7
O=C(Nc1n[nH]c2nc(-c3ccco3)c(Br)cc12)C1CCN(Cc2ccccc2)C1.O=C(O)[C@H](O)[C@@H](O)C(=O)O (stereo not drawn) [SB-742034] | 0
COc1ccc(-c2coc3ccc(-c4nnc(C)o4)cc23)cc1 | 0
O=c1cc(N2CCOCC2)nc2n(Cc3ccccc3F)ccn12 [GSK2297428] | 0
COC(=O)c1cccc(NC(=O)NC2CCN(c3ccnc(Nc4ccc(F)cc4)n3)C2)c1 (stereo not drawn) [GSK1379725] | 0
Cc1c(Cn2c(C)c(C)n3c(=O)cc(N4CCOCC4)nc23)cccc1C(F)(F)F [GSK2328680] | 8
CNC(=O)c1ccc(C)c(-n2c(C)cc(OCc3ccc(F)cc3F)c(Br)c2=O)c1 | 0
COc1ccc(Nc2nccc(N3CCC(NC(=O)c4cc5ccccc5s4)C3)n2)cc1 (stereo not drawn) [GSK1379738] | 8
CC(=O)c1cccc(NC(=O)NC2CCN(c3ccnc(Nc4ccc(F)cc4)n3)C2)c1 (stereo not drawn) [GSK1379710] | 11
O=C1NC(=O)C(c2ccc(Cl)cc2)=C1Nc1cccc(Cl)c1 [SB-317651] | 0
Cc1ccc(NC(=O)Nc2ccccc2F)cc1-c1ccc(C(=O)Nc2ccncc2)cc1 [GSK1398477] | 36
Cc1ccc(NC(=O)c2ccc(Cl)cc2)cc1-c1ccc(C(=O)Nc2ccncc2)cc1 [GSK1398467] | 0
Cc1ccccc1-c1cc(-c2c[nH]nc2-c2ccccn2)ccn1 [GW680061] | 0
CC[C@@H]1CO[C@H](C(=O)Nc2ccccc2)CN1c1cc(-c2ccc3c(N)n[nH]c3c2)nc(NC)n1 [GSK2376236] | 1

SMILES | %Inh [%]
COc1ccc(CSc2nnc(-c3ccc4ncsc4c3)o2)cc1C(F)(F)F | 0
Cc1ccc(-c2nc(Nc3ccncc3)c3ccccc3n2)s1 [GSK189015] | 31
Cc1ccccc1Cn1ccn2c(=O)cc(N3CCOCC3)nc12 [GSK2269905] | 18
CS(=O)(=O)CCNCc1nc(-c2ccc3ncnc(Nc4ccc5c(cnn5Cc5ccccc5)c4)c3c2)cs1.Cl.Cl [GW569716] | 0
Cc1nccc(-c2c(-c3ccc(F)cc3)ncn2CCCN2CCOCC2)n1.Cl [SB-282975] | 11
Cn1cncc1C(=O)NC1CCN(c2ccnc(Nc3ccc(F)cc3)n2)C1 (stereo not drawn) [GSK1379717] | 0
CN1c2ccc(-c3ccc(C(N)=O)cc3)cc2-c2[nH]ncc2S1(=O)=O | 0
CC(C)c1cc(-c2ccc3c(N)n[nH]c3c2)nc(N)n1 [GSK2250882] | 0
O=C(Nc1n[nH]c2nc(-c3cccs3)c(Br)cc12)C1CC1 [SB-735297] | 26
Cc1ccc(NC(=O)Nc2ccc(Cl)cc2)cc1-c1ccc(C(=O)Nc2ccncc2)cc1 [GSK1398472] | 28
Fc1ccc(-c2nn3cccc(F)c3c2-c2ccncc2)cc1 [GW475620] | 0
CC(C)c1ccc(O)cc1Nc1ccnc2ccc(C(F)(F)F)cc12 [GW482059] | 0
Fc1ccc(-c2nc3n(c2-c2ccncc2)CCS3)cc1 [GI98581] | 0
O=C(Nc1n[nH]c2cc(-c3ccsc3)ccc12)C1CC1 [SB-732932] | 0
Cc1cnc(N)c(/C=C/c2cncc(C(=O)NCCc3ccc(Cl)cc3Cl)c2)c1.Cl [GSK190937] | 0
CC(=O)c1c(C)c2cnc(Nc3ccc(N4CCNCC4)cn3)nc2n(C2CCCC2)c1=O | 0
COc1ccc2cc(-c3nc(-c4ccccc4C(C)C)[nH]c3-c3ccncc3)ccc2c1 [SB-660566] | 8
CCc1ccc(-c2ccc3c(c2)-c2n[nH]cc2S(=O)(=O)N3C)cc1 | 0

The compounds below were run on LIMK2. Settings: concentration: 1 μM, replicates: in singlicate; n = 1.

SMILES | %Inh [%]
COc1cccc(NC(=O)Nc2ccc(C)c(-c3ccc(C(=O)Nc4ccncc4)cc3)c2)c1 [GSK1398474] | 8
CS(=O)(=O)Cc1ccc(Nc2nccc(-c3c(-c4cccc(NC(=O)C5CCCCC5)c4)nn4ncccc34)n2)cc1 [GSK350559] | 14
COc1ccc(Nc2nccc(-c3ccc(NC(=O)c4cc5cc(F)ccc5[nH]4)cc3)n2)cc1 [GSK1229496] | 7
Cc1cccc2c(-c3ccncn3)c(-c3ccc(F)cc3)nn12 [GW515532] | 0
NS(=O)(=O)c1cccc(N/C=C2\C(=O)Nc3ccc(S(=O)(=O)Cc4c(Cl)cccc4Cl)cc32)c1 [GSK398099] | 28
O=C(Nc1n[nH]c2nc(-c3ccco3)c(Br)cc12)C1CCN(Cc2ccccc2)C1.O=C(O)[C@H](O)[C@@H](O)C(=O)O (stereo not drawn) [SB-742034] | 0
COc1ccc(-c2coc3ccc(-c4nnc(C)o4)cc23)cc1 | 0
O=c1cc(N2CCOCC2)nc2n(Cc3ccccc3F)ccn12 [GSK2297428] | 1
COC(=O)c1cccc(NC(=O)NC2CCN(c3ccnc(Nc4ccc(F)cc4)n3)C2)c1 (stereo not drawn) [GSK1379725] | 0
Cc1c(Cn2c(C)c(C)n3c(=O)cc(N4CCOCC4)nc23)cccc1C(F)(F)F [GSK2328680] | 4
CNC(=O)c1ccc(C)c(-n2c(C)cc(OCc3ccc(F)cc3F)c(Br)c2=O)c1 | 0
COc1ccc(Nc2nccc(N3CCC(NC(=O)c4cc5ccccc5s4)C3)n2)cc1 (stereo not drawn) [GSK1379738] | 17
CC(=O)c1cccc(NC(=O)NC2CCN(c3ccnc(Nc4ccc(F)cc4)n3)C2)c1 (stereo not drawn) [GSK1379710] | 22
O=C1NC(=O)C(c2ccc(Cl)cc2)=C1Nc1cccc(Cl)c1 [SB-317651] | 7
Cc1ccc(NC(=O)Nc2ccccc2F)cc1-c1ccc(C(=O)Nc2ccncc2)cc1 [GSK1398477] | 15
Cc1ccc(NC(=O)c2ccc(Cl)cc2)cc1-c1ccc(C(=O)Nc2ccncc2)cc1 [GSK1398467] | 3
Cc1ccccc1-c1cc(-c2c[nH]nc2-c2ccccn2)ccn1 [GW680061] | 0
CC[C@@H]1CO[C@H](C(=O)Nc2ccccc2)CN1c1cc(-c2ccc3c(N)n[nH]c3c2)nc(NC)n1 [GSK2376236] | 9

SMILES | %Inh [%]
COc1ccc(CSc2nnc(-c3ccc4ncsc4c3)o2)cc1C(F)(F)F | 0
Cc1ccc(-c2nc(Nc3ccncc3)c3ccccc3n2)s1 [GSK189015] | 7
Cc1ccccc1Cn1ccn2c(=O)cc(N3CCOCC3)nc12 [GSK2269905] | 0
CS(=O)(=O)CCNCc1nc(-c2ccc3ncnc(Nc4ccc5c(cnn5Cc5ccccc5)c4)c3c2)cs1.Cl.Cl [GW569716] | 0
Cc1nccc(-c2c(-c3ccc(F)cc3)ncn2CCCN2CCOCC2)n1.Cl [SB-282975] | 10
Cn1cncc1C(=O)NC1CCN(c2ccnc(Nc3ccc(F)cc3)n2)C1 (stereo not drawn) [GSK1379717] | 2
CN1c2ccc(-c3ccc(C(N)=O)cc3)cc2-c2[nH]ncc2S1(=O)=O | 0
CC(C)c1cc(-c2ccc3c(N)n[nH]c3c2)nc(N)n1 [GSK2250882] | 0
O=C(Nc1n[nH]c2nc(-c3cccs3)c(Br)cc12)C1CC1 [SB-735297] | 0
Cc1ccc(NC(=O)Nc2ccc(Cl)cc2)cc1-c1ccc(C(=O)Nc2ccncc2)cc1 [GSK1398472] | 67
Fc1ccc(-c2nn3cccc(F)c3c2-c2ccncc2)cc1 [GW475620] | 0
CC(C)c1ccc(O)cc1Nc1ccnc2ccc(C(F)(F)F)cc12 [GW482059] | 0
Fc1ccc(-c2nc3n(c2-c2ccncc2)CCS3)cc1 [GI98581] | 0
O=C(Nc1n[nH]c2cc(-c3ccsc3)ccc12)C1CC1 [SB-732932] | 0
Cc1cnc(N)c(/C=C/c2cncc(C(=O)NCCc3ccc(Cl)cc3Cl)c2)c1.Cl [GSK190937] | 2
CC(=O)c1c(C)c2cnc(Nc3ccc(N4CCNCC4)cn3)nc2n(C2CCCC2)c1=O | 99.5
COc1ccc2cc(-c3nc(-c4ccccc4C(C)C)[nH]c3-c3ccncc3)ccc2c1 [SB-660566] | 0
CCc1ccc(-c2ccc3c(c2)-c2n[nH]cc2S(=O)(=O)N3C)cc1 | 0

Reference: PMC5540273 (PLoS ONE, 2017)
